High-throughput results (PubChem BioAssay)
Pf Dd2 growth: blocks in vitro growth of P. falciparum Dd2. P. falciparum Dd2 growth, SYBR Green, 72 h. Potency, µM (titrated, usually from 28.9 µM), hits mostly inhibitors. actives 4.3% (n = 120,000). AID 1347417; active means well fitted inhibition curve with a large enough effect; further: nearly all actives have a fitted effect of over 65% in size
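Readout: SYBR Green fluorescence, 485 nm excitation, 535 nm emission, after ~16 h lysis at 37C. Before that, Dd2-infected red cells (2.5% hematocrit) grew 72 h with compound, 29 uM top final concentration.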
Numbers stand for hits; 0 = inactive; [ ] = remark or other dose. This excerpt belongs to a sample that is enriched for hits.

SMILES	Pf Dd2 growth
O=C([C@@H]1C[C@H](Oc2ccccc2)CN1C(=O)C1CCCCC1)N1CCOCC1	0
O=C(O)C[C@@H]1CCN(C(=O)C(=O)O)C[C@@H]1CC1=NCCc2ccccc21	0
CN(C)[C@H]1C[C@@H](Cc2cc(COc3ccccc3)on2)C1(C)C	0
COc1ccc(C(=O)N2CCC(N3C(=O)CCC3C(=O)NC(C)C)CC2)cc1OC (stereo not drawn)	0
COc1ccc(-c2cc(N3CCC(NC(=O)c4ccc(C#N)cc4)C3)n[nH]2)cc1 (stereo not drawn)	0
COCC(=O)N[C@@H]1CN(Cc2cnn(C)c2C)C[C@H]1CO	0
Cc1ccc(NC(=O)CSc2nc(-c3ccc(F)cc3)nc3c2Cc2c(CO)cnc(C)c2O3)cc1C	0
COc1ccc(CNC(=O)CCS(=O)(=O)c2cc(Br)cc3c2N(C(C)=O)C(C)C3)cc1 (stereo not drawn)	0
CCCc1noc(-c2nc(-c3ccc4c(c3)OCO4)no2)n1	0
Cc1cc(C)cc(-c2ccccc2C=O)c1	0
CCOc1ccc(NC(=O)Cn2c(C)cc3nc4n(c(=O)c32)CCC4)cc1	0
Cc1cc(C(=O)N2Cc3nnc(C)n3C(C)C2)c(-c2ccccc2)o1 (stereo not drawn)	0
O=C(Cc1c[nH]c2ncc(-c3ccc(Oc4ccccc4)cc3)cc12)NCc1cccnc1	8.91µM
CCOC(=O)c1cnc2c(ccc3ccccc32)c1Nc1ccccc1OCC	0
O=C(c1ccccc1)N1CCC2(C1)C(=O)N(Cc1ccccc1)c1ccccc12 (stereo not drawn)	0
Cc1cccc2ncc(C(=O)NCc3cc4n(n3)CCCNC4)c(=O)n12	0
COc1cccc(S(=O)(=O)N2CCCCCCN(C)C(=O)CC2)c1	0
COC1CCC12CCN(C(=O)c1ccncc1)CC2 (stereo not drawn)	0
CCN(Cc1ccccc1)C(=O)c1sc2nc3n(c(=O)c2c1C)CCCC3	0[5.79 µM]
Cc1cc(C(F)(F)F)nc(CCNc2cc(C3CC(N)C3)nc(N)n2)n1 (stereo not drawn)	0
COCCNC(=O)[C@@H]1C[C@@H](O)CN1C1CCN(C(=O)COc2cccc(C)c2)CC1	0
COc1ccc(NC(=O)Cn2c(-c3ccc(F)cc3)nc(C)c(CCO)c2=O)cc1Cl	0
O=C(NCCc1cccnc1)c1ccc(-c2nnc3ccc(NC(=O)C4CCC4)cn23)cc1	0.4µM
Cc1cccc(Cn2c(SCc3ccc(C(=O)NC4CCCCC4)cc3)nc3cccnc32)c1	10µM
O=C(c1ccccc1)N1CCCN(c2cc(-c3ccc(Cl)cc3)[nH]n2)CC1	0
SMILES	Pf Dd2 growth
CN(C)C[C@@H]1CN(C)C[C@H]1NS(=O)(=O)c1cc(F)cc(F)c1	8.9µM
CC(=O)c1cccc(-n2c(=O)c3c4c(sc3n(Cc3ccccc3Cl)c2=O)CN(C(C)=O)CC4)c1	0
CC(=O)N1CCN(C[C@@H]2C=C(C)[C@H](Cc3nnc(-c4cncn4C)o3)C[C@H]2C(C)C)CC1	0
O=C(NCCc1ccc(Cl)cc1)c1ccc(Cn2c(=O)[nH]c3ccccc3c2=O)cc1	0
COc1ccc(N2CC3CCC(C2)N3C(=O)c2c(C)noc2C)cc1	0
Cc1ccc(NC(=O)N2CCc3c(C(=O)NCCc4ccccn4)cccc32)cc1	0
O=C1NCc2ccccc2CC12CCN(Cc1ccccc1Cl)C2 (stereo not drawn)	0
O=C(CCS(=O)(=O)c1cc(Br)cc2c1N(C(=O)C1CC1)CC2)NCc1ccc(Cl)cc1	6.31µM
Cc1ccc2cc3cc(C(=O)N(C)c4ccccc4C)oc3nc2c1	11µM
COc1cc(NC(=O)C2CCc3sc(C(=O)N4CCOCC4)cc3C2)cc(OC)c1 (stereo not drawn)	0
COc1cccc(C(=O)N2C3CCCC2CC(=O)C3)c1	0
O=C(NCc1cccs1)c1ccc(Cn2c(SCc3ccc(F)cc3)nc3cccnc32)cc1	0
Cc1cnc(C(=O)N2CCCC(c3nc(C4CCOCC4)no3)C2)cn1 (stereo not drawn)	0
COCCC(=O)N1CCC(C2CCN(S(C)(=O)=O)CC2)C1 (stereo not drawn)	0
COc1cc(CNC(=O)c2nc3nc(-c4ccccc4)c(Cl)cc3n2C)cc(OC)c1	8.91µM
Cc1ccc(OCC(=O)c2ccc3c(c2)N(CCCC(=O)N2CCCC2)C(=O)CO3)cc1C	0
Cc1ccc(-c2cc3c(=O)n(CCNC(=O)c4cnccn4)ccn3n2)cc1C	0
CN(CCc1noc(C2CN(Cc3cc(Cl)ccc3F)C2)n1)S(C)(=O)=O	0
CCCCN(CC)CCNC(=O)c1cc2c(=O)[nH]c3ccccc3c2n1C	0
COc1ccc(-c2onc(C)c2C(=O)N(C)Cc2cc(OC)c(OC)c(OC)c2)cc1	10µM
CCc1cccc(NC(=O)c2cc3c(=O)n(Cc4ccccc4)ccc3nc2C)c1	0
COc1ccc(C(=O)NCC(c2ccc(Cl)cc2)N2CCCCC2)cc1 (stereo not drawn)	0
CC(C)NC(=O)C[C@@H]1CCNC[C@@H]1Cc1cc(-c2ccc(C(C)(C)C)cc2)on1	7.08µM
CC1=C[C@@H](CNC(=O)c2cncnc2)[C@H](C(C)C)C[C@H]1Cc1nnc(-c2ccccc2F)o1	0
COC1C(=O)N(C2CCN(C(=O)CCc3c[nH]c4ccccc34)CC2)C12CCOCC2 (stereo not drawn)	0
SMILES	Pf Dd2 growth
CN1CCCCCCN(Cc2cccnc2)[C@H]2CCC[C@H]2C1=O	0
CCOC(=O)C1=C(C)N=C2SC=C(CC(=O)N3CCOCC3)N2C1c1ccccc1OC (stereo not drawn)	0
CCOC(=O)c1sc(NC(=O)C2c3ccccc3Oc3ccccc32)c(C#N)c1C	0
CC(=O)N1CC2(CCN(Cc3ccccn3)C2)Cc2ccccc21 (stereo not drawn)	0
Cc1cnc(CCNC(=O)c2cn(C)cn2)n1CC1CC1	0
Cn1nc(C2CCN(C(=O)NCc3ccccc3)CC2)c2c1CCOC2	0[5.79 µM]
Cc1ccc(C)c(NC(=O)Cn2cc(C(=O)c3ccc(Cl)cc3)c(=O)c3ccc(C)nc32)c1	0
COc1ccc([C@H]2C[C@@H](O)[C@@H](O)[C@@H]2NCc2cn(C)c3ccccc23)cc1	8.9µM
CCN1CCN(CCCNC(=O)CCC[C@H]2NC[C@@H]3C[C@H]2CN(Cc2ccccc2)C3)CC1	0
O=C(Cn1nnnc1CN1CCOCC1)N1CCN(c2ccc(Cl)cc2)CC1	0
CC(C)n1nc(OC(C)(C)C(=O)NC2CC2)c2cc(CN3CCOCC3)ccc21	0
Cc1noc(-c2cn(C3CCN(C(=O)c4ccccc4)C3)nn2)n1 (stereo not drawn)	0
Cc1cc(C)cc(NC(=O)Cn2c(-c3cccc(Cl)c3)nc(C)c(CCO)c2=O)c1	10µM
CCOC(=O)C1CCN(C(=O)CC(c2ccc(Cl)cc2)c2cn(C)c3ccccc23)CC1 (stereo not drawn)	3.98µM
Cc1ccc(Cn2c(C3CCN(C(=O)Cc4cccc(F)c4)CC3)n[nH]c2=O)cc1	0
